# Assay outcomes from PubChem.
# IMPase Li cell: IMPase inhibition in cells with lithium potentiation; AID 1457; Potency, µM (titrated, usually from 59.4 µM), without a hit: top-dose activity, negative = IMPase inhibition, usual class: inhibitors; CHO-M1 cells, IP1 TR-FRET (IP-One), carbachol + lithium; actives 0.35% (n = 210,000);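 note: IP1 builds up when IMPase is blocked and the TR-FRET signal falls; potency is the fitted concentration of half-maximal effect; plate controls were basal vehicle for no effect and high inhibitor control for full effect; nearly all actives have a fitted effect of over 50% in size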
#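 IP1 accumulation measured by competitive TR-FRET in lysed CHO-M1 cells after 30 min compound exposure at 37C, with a small lithium addition to potentiate weak responses. Hill-equation AC50 from ratio and donor-channel data.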
# PNC assembly inh: blocks assembly of the perinucleolar compartment; PC3M PTB-GFP, PNC prevalence imaging, 16 h; active compounds read low; activity change (PNC), negative = inhibition, % at 10 µM; actives 3.1% (n = 140,000);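 active = readout at or below -70, meaning at least 70% loss of cells showing the perinucleolar compartment, a nuclear body marking cancer cells; inconclusive = readout between -30 and a set limit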;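 note: plate controls were DMSO wells for no effect and camptothecin positive control wells for full effect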
#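 Compounds are pinned in duplicate onto adhered PC3M cells stably expressing GFP-tagged PTB and incubated 16 h at 37 C. Cells are then fixed, nuclei stained with Hoechst, and PNC-positive cells counted.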
# HTT cytoprotect: protects HTT-Q103 PC12 cells, measured by ATP; Potency, µM (doses to about 56.4 µM), without a hit: cytoprotection (ATP increase), usual class: activators; PC12 HTT-Q103 induced, cytoprotection, ATP luminescence, 40 h; actives 0.14% (n = 230,000); note: potency is the fitted concentration of half-maximal effect; % of control where 0% means no effect; nearly all actives have a fitted effect of over 45% in size
#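 Rat PC12, Q103 Htt exon1-GFP fusion, ecdysone promoter; tebufenozide inducer 100 nM final; compound titration; qHTS, 1500 cells/well; ATPlite luminescent read.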
# IMPase inh: membrane-permeable compound that blocks inositol monophosphatase. P97697. CHO-M1 cells, IP1 accumulation, HTRF TR-FRET ratio. inhibition (IP1 accumulation), % at 46.1 µM. 120,000 tested, under 10 active; active = well fitted curve in the direction sought with a large enough effect in the signal ratio, not every such curve was filed as active; inconclusive = small, poorly fitted or top-dose-only effect, or a change in a side signal; inactive = no such curve, though single readings can be large or run the other way; the % refers to the signal ratio;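 note: cells stimulated with carbachol in lithium chloride buffer; plate controls were DMSO basal wells for no effect and reference inhibitor wells for full effect; higher means more IMPase inhibition seen as more IP1 and lower FRET ratio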
# Target sequence (P97697 whole entry, looked up): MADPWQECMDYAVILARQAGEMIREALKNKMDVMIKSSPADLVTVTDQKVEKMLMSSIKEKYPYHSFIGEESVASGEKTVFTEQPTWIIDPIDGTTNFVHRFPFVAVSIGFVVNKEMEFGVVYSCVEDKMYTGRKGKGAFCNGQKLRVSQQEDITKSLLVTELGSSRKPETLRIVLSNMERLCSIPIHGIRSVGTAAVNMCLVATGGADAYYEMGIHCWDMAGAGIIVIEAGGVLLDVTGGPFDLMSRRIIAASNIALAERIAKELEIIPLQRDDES
#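 The IP-One HTRF competitive assay in carbachol-stimulated CHO-M1 cells quantifies cellular IP1. Compounds spanned up to 46 uM final, and activity is expressed as AC50 from concentration-response fits of the ratio and donor data.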
# NPSR antagonist: blocks cAMP signaling of the human neuropeptide S receptor. Q6W5P4. CHO-NPSR cells, cAMP TR-FRET, antagonist mode. Potency, µM (top dose mostly 38.3 µM), without a hit: at the top dose activity change, negative = inhibition, hits mostly inhibitors. actives 1% (n = 220,000); note: potency is the fitted concentration of half-maximal effect; % is set by controls: 0 for no effect and ±100 for the full control effect; nearly all actives have a fitted effect of over 50% in size
# Target sequence (Q6W5P4 whole entry, looked up): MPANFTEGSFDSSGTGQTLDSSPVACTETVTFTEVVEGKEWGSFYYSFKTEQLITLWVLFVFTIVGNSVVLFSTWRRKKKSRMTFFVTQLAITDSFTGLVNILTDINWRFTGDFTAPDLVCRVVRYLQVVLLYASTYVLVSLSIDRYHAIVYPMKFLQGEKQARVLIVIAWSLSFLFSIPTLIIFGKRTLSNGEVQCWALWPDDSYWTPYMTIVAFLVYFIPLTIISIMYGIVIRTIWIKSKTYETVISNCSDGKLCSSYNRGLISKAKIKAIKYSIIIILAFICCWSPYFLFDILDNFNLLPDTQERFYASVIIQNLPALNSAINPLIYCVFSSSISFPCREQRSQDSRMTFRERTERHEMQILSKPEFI
# HttQ103 aggreg: inhibitors of mutant huntingtin aggregate formation in PC12 cells. PC12 HttQ103-GFP aggregates, Acumen cytometry, 40 h. Potency, µM (highest dose often 46.1 µM), inactives show at the top dose activity change, negative = inhibition, actives largely listed as inhibitors. actives 1.1% (n = 220,000). AID 1688; note: potency is the fitted concentration of half-maximal effect; % is set by controls: 0 for no effect and ±100 for the full control effect; nearly all actives have a fitted effect of over 60% in size
#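 Using laser scanning cytometry, GFP-positive aggregates were counted after lysis of PC12 cells induced with 100 nM tebufenozide to express HTT exon 1 Q103–GFP. Compounds were tested in titration.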
# * hit, by the source's call; ? = inconclusive; nt = no result shown; ! = not active in a repeat; [ ] = another dose, or the depositor's remark. The list is not random: actives were taken first. Their share in the collection is about 3.4%. Unless noted, calls come from the whole dose curve; as a rule, active = well fitted curve in the direction sought with a large enough effect; inconclusive = small, poorly fitted or top-dose-only effect, or another doubt; inactive = no such curve, though single readings can be large; an effect the other way counts as inactive or inconclusive.
SMILES,IMPase Li cell,PNC assembly inh,HTT cytoprotect,IMPase inh,NPSR antagonist,HttQ103 aggreg
Cn1c(=O)c2c(nc(N/N=C\c3ccccc3C(=O)O)n2C)n(C)c1=O,-8%,nt,-6%[10 µM],nt,nt,nt
N#C/C(=N\Nc1cccc(C(F)(F)F)c1)C(=O)c1csc(-c2cccnc2)n1,nt,nt,11%[10 µM],nt,10µM*,-20%[9.22 µM]
Cc1cnc(CNc2cc(-c3ccc(N(C)C)cc3)ncn2)cn1,20%,nt,-59%,nt,nt,nt
CC(C)CO/N=C1/[C@H]2O[C@@H]2[C@@H](O)[C@H]2[C@H]1CCn1c(=O)n(C)c(=O)n12,nt,nt,-6%[10 µM],nt,nt,nt
CC(=O)N1CC(=O)N=C1SCC(=O)Nc1nc(-c2ccccc2)c(-c2ccccc2)s1,-7%,-1,4%[10 µM],nt,10µM*,?
O=c1cnc2cnc(Oc3ccccc3)nc2n1Cc1ccc(F)cc1,1%,nt,19%,nt,nt,nt
CC1CCN(CCOc2ccc(OCc3ccccc3)cc2)CC1,8%,42,21%[0.074 µM],nt,9%,2%
Cn1c(=O)c2c([nH]c(=O)n2Cc2ccc(Cl)cc2Cl)n(C)c1=O,nt,nt,nt,12,nt,nt
C=CC[n+]1c(-c2ccc(OC)cc2)csc1NNC(=O)Nc1ccccc1,36%[38.3 µM],20,28%,5,-15%[46.1 µM],10µM*
CC(C)OC(=O)c1cc2c(OC[C@@H](O)CNC(C)(C)C)cccc2[nH]1,4%,nt,-17%,1,nt,nt
Cc1nnc(SCC(=O)NCc2ccc3c(c2)OCO3)n1C,-6%,nt,-15%,nt,7%,-23%
COC(=O)c1cc(NC(=O)CN(c2ccc(OC)cc2)S(=O)(=O)c2ccc(F)cc2)ccc1Cl,15%,-119*,21%[10 µM],-1,-21%,8%
NC=O,-6%,nt,-87%,nt,nt,nt
CC(=O)Nc1nonc1-c1nc2ccccc2n1Cc1ccccc1,6%,22,-42%[10 µM],?,-19%[46.1 µM],?
CCc1nn2c(=O)c(S(=O)(=O)Nc3ccc(C)c(C)c3)c(C)nc2s1,nt,nt,nt,3,nt,nt
Cc1ccc(F)c(C2C3C=CCC(c4cccc(-c5ccc(N(C)C)cc5)c4)C3C(=O)N2Cc2ccccc2)c1 (stereo not drawn),nt,nt,-38%[10 µM],nt,-39%,3.2µM*
Cc1nn(C)c2ncc(C(N)=O)c(Oc3ccc(Cl)cc3)c12,nt,nt,-4%[10 µM],nt,11%,-22%[9.22 µM]
COc1ccc(CN(C(=O)CSc2nnc(-c3ccccc3C)o2)c2ccc(F)cc2)cc1,9%,72,15%[10 µM],12,-26%[46.1 µM],?
Oc1ccccc1CNc1cnc2ccccc2c1,3%,5,14%[10 µM],2,-15%[46.1 µM],35µM*
CCOC(=O)CSc1nc2cc3c(cc2cc1C#N)OCO3,0%[38.3 µM],-127*,-22%[10 µM],7,18%[46.1 µM],6%
COc1ccc2cc3cc(C(=O)NCCCN4CCOCC4)oc3nc2c1,-24%[38.3 µM],30,-30%,-4,-1%[46.1 µM],-3%
Cc1sc2nc(C3CC3)nc(SCC(=O)N3c4ccccc4CC3C)c2c1C (stereo not drawn),5%[38.3 µM],-108*,-31%,?,?,1%
CC1=N/C(=C\c2ccc3c(c2)OCO3)C(=O)N1c1ccc(C(=O)O)cc1,4%,?,11%[0.074 µM],nt,-25%,9%
Cc1ccc(C(=O)N2NC(c3ccc(F)cc3)C3C(=O)N(c4ccc(C)cc4)C(=O)C32)cc1 (stereo not drawn),-2%,63,nt,nt,1%,7%
Cc1cccc(NC(=O)COc2ccc(/C=N\n3cnnc3)cc2)c1,13%,37,nt,nt,-2%,14%
SMILES,IMPase Li cell,PNC assembly inh,HTT cytoprotect,IMPase inh,NPSR antagonist,HttQ103 aggreg
O=C1c2ccccc2N2C(=O)c3ccccc3[C@H]2N1c1ccccc1,15%[38.3 µM],-7,6%[10 µM],5,-13%[46.1 µM],12%
c1ccc(-c2cc(N3CCOCC3)nc(-c3ccccc3)n2)cc1,1%[38.3 µM],-83*,-1%,2,?,-5%
Cc1cccc(Nc2nc(-c3cccs3)cs2)n1,28%,-105*,22%[10 µM],10,-46%,3%
Cc1cc(C(=O)Nn2c(-c3ccc(Br)cc3)nc3ccccc3c2=O)ccc1[N+](=O)[O-],10%,19,8%[10 µM],nt,-35%,35µM*
Cc1nn(-c2ccccc2)c(Cl)c1C(=O)Nc1nnc(C2CCCC2)s1,17%[38.3 µM],-85*,-24%[10 µM],7,-15%[46.1 µM],?
Cn1c(=O)[nH]c(=O)c2c1nc(NCCCn1ccnc1)n2CCOc1ccccc1,8%[38.3 µM],-13,-13%,7,0%[46.1 µM],12%
O=C(CSc1nnc(-c2c[nH]c3ccccc23)o1)N(Cc1ccccc1)c1ccc(F)cc1,-8%,18,23%[10 µM],6,7.9µM*,15%
O=C(CCl)N(c1ccc(Cl)cc1)c1c[nH]c2ccccc12,40%[38.3 µM],27,-115%,-7,7.9µM*,?
COc1ccc(N2C(=O)C(Cl)=C(Oc3cccc(OC)c3)C2=O)cc1,26%,nt,?,nt,10µM*,?
CCCCC(CC)CNC(=O)CC1Nc2c3ccccc3nc(=S)n2C1=O (stereo not drawn),13µM*,nt,?,nt,-35%,-5%
COc1cc2nc(=S)n3[nH]c(COc4ccccc4C)nc3c2cc1OC,-10%,?,4%[10 µM],nt,-3%,3%
COC(=O)CC1C(C)(C)C(=O)C2CC3C4=CC(=O)OC(c5ccoc5)[C@]4(C)CCC3[C@@]1(C)C2=O (stereo partly drawn),14%,nt,-3%,nt,nt,nt
CCC(CC)n1[nH]c(=O)c2c(C)cc(C)nc21,2%,-82*,3%[10 µM],3,-8%[46.1 µM],-5%
O=C(N/N=C/c1ccco1)c1cccc(N2CCCC2=O)c1,-1%,20,-12%[1.9 µM],-1,13%,12%
O=C(c1ccc(C23CC4CC(CC(C4)C2)C3)o1)N1CCOCC1,24%[38.3 µM],?,-26%,3,-17%[46.1 µM],5.6µM*
C=CC1=C2C=C(C3CC3)N(Cc3ccc4c(c3)OCO4)C=C2C(=O)C(C)(OC(=O)c2ccco2)C1=O (stereo not drawn),-1%,nt,-26%[10 µM],nt,nt,nt
CCCCOCCOCCOCc1cc2c(cc1CCC)OCO2,22%,nt,11%,nt,nt,23%
COc1ccc(CNC(=O)CSc2nc(-c3ccccc3)cc(-c3cccs3)c2C#N)cc1,-3%[38.3 µM],?,-36%,-15,10µM*,9%[9.22 µM]
CN1CCN(c2ncc3nc(-c4ccc(Cl)cc4)c(=O)n(Cc4cccs4)c3n2)CC1,29%,nt,?,nt,nt,nt
CN1CCc2nc(N)nc(-c3nc(N)nc4c3CN(C)CC4)c2C1,-8%,nt,5%[10 µM],nt,nt,nt
NC(=O)c1ccc(-c2nc(-c3ccc4c(c3)OCO4)c(-c3ccccn3)[nH]2)cc1,2.5µM*!,nt,8%,-29,nt,nt
O=S(=O)(Cc1ccccc1)N1CCn2c(nc3ccccc32)C1,-1%[38.3 µM],-87*,9%,3,-8%[46.1 µM],25%
C/C(=N/NC(=O)CN1CCN(S(=O)(=O)c2ccc(C)cc2)CC1)c1ccco1,nt,nt,10%[10 µM],nt,-3%,-2%[9.22 µM]
Cc1nn2c(N)c(C#N)cnc2c1-c1ccc(Cl)cc1,11µM*,1,8%,-22,7.9µM*,-12%
COc1cccc(NC(=O)CN2CCN(S(=O)(=O)c3ccc(F)cc3)CC2)c1,31%[38.3 µM],-111*,10%,8,-6%[46.1 µM],32%
C[n+]1c2n(c3ccccc31)N=C(c1ccccc1)CS2,11%,42,-49%,13,-3%,10µM*
O=C1C2CC=CCC2C(=O)N1c1ccc(NCCc2cccc(F)c2)c([N+](=O)[O-])c1 (stereo not drawn),5%,9,1%[10 µM],nt,10%,6%
